This is an account of results in paper PMC9911399, “Two distinct binding modes provide the RNA-binding protein RbFox with extraordinary sequence specificity”.

First the molecules themselves.
T1: RBFOX1 RRM RbFoxmut (Fox-RRM*) (Homo sapiens, UniProt Q9NWB1 109-208, R118D;E147R;N151S;E152T)
T1 sequence: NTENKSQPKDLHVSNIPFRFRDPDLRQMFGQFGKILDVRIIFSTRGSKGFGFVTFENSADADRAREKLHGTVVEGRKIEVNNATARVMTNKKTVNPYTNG

B1: GUCUGGU (DNA:RNA)
RNA: GGGAGACCGGAAUUCAGAUUGUCCGUCUGGUUUAAAUCCCGUCGUAGCCACCA
DNA 1: CAATCTGAATTCCGGTCTCCC
DNA 2: TGGTGGCTACGACGGGATT
B2: AAACGGC (DNA:RNA)
RNA: B1 RNA with G25A, U26A, C27A, U28C, U31C
DNA 1: CAATCTGAATTCCGGTCTCCC
DNA 2: TGGTGGCTACGACGGGATT
B3: UCAUAGC (DNA:RNA)
RNA: B1 RNA with G25U, U26C, C27A, G29A, U31C
DNA 1: CAATCTGAATTCCGGTCTCCC
DNA 2: TGGTGGCTACGACGGGATT
B4: ACGGCGA (DNA:RNA)
RNA: B1 RNA with G25A, U26C, C27G, U28G, G29C, U31A
DNA 1: CAATCTGAATTCCGGTCTCCC
DNA 2: TGGTGGCTACGACGGGATT
B5: CUUUAUC (DNA:RNA)
RNA: B1 RNA with G25C, C27U, G29A, G30U, U31C
DNA 1: CAATCTGAATTCCGGTCTCCC
DNA 2: TGGTGGCTACGACGGGATT
B6: AAGCCUG (DNA:RNA)
RNA: GGGAGACCGGAAUUCAGAUUGUCCAAGCCUGUUAAAUCCCGUCGUAGCCACCA
DNA 1: CAATCTGAATTCCGGTCTCCC
DNA 2: TGGTGGCTACGACGGGATT
B7: CAGGCUA (DNA:RNA)
RNA: B6 RNA with A25C, C28G, G31A
DNA 1: CAATCTGAATTCCGGTCTCCC
DNA 2: TGGTGGCTACGACGGGATT
B8: ACACAAA (DNA:RNA)
RNA: B6 RNA with A26C, G27A, C29A, U30A, G31A
DNA 1: CAATCTGAATTCCGGTCTCCC
DNA 2: TGGTGGCTACGACGGGATT
B9: GGUUCUG (DNA:RNA)
RNA: B6 RNA with A25G, A26G, G27U, C28U
DNA 1: CAATCTGAATTCCGGTCTCCC
DNA 2: TGGTGGCTACGACGGGATT
B10: UGGCGUG (DNA:RNA)
RNA: B6 RNA with A25U, A26G, C29G
DNA 1: CAATCTGAATTCCGGTCTCCC
DNA 2: TGGTGGCTACGACGGGATT
B11: CAGCAUC (DNA:RNA)
RNA: B6 RNA with A25C, C29A, G31C
DNA 1: CAATCTGAATTCCGGTCTCCC
DNA 2: TGGTGGCTACGACGGGATT
B12: ACCAUGC (DNA:RNA)
RNA: B1 RNA with G25A, U26C, U28A, G29U, U31C
DNA 1: CAATCTGAATTCCGGTCTCCC
DNA 2: TGGTGGCTACGACGGGATT
B13: AGCCUGC (DNA:RNA)
RNA: B6 RNA with A26G, G27C, C29U, U30G, G31C
DNA 1: CAATCTGAATTCCGGTCTCCC
DNA 2: TGGTGGCTACGACGGGATT
B14: AGCAUGA (DNA:RNA)
RNA: B1 RNA with G25A, U26G, U28A, G29U, U31A
DNA 1: CAATCTGAATTCCGGTCTCCC
DNA 2: TGGTGGCTACGACGGGATT
B15: AUGCUUG (DNA:RNA)
RNA: B6 RNA with A26U, C29U
DNA 1: CAATCTGAATTCCGGTCTCCC
DNA 2: TGGTGGCTACGACGGGATT
B16: CAGCAUA (DNA:RNA)
RNA: B6 RNA with A25C, C29A, G31A
DNA 1: CAATCTGAATTCCGGTCTCCC
DNA 2: TGGTGGCTACGACGGGATT
B17: AGCAUGC (DNA:RNA)
RNA: B1 RNA with G25A, U26G, U28A, G29U, U31C
DNA 1: CAATCTGAATTCCGGTCTCCC
DNA 2: TGGTGGCTACGACGGGATT
B18: AGCCAGC (DNA:RNA)
RNA: B6 RNA with A26G, G27C, C29A, U30G, G31C
DNA 1: CAATCTGAATTCCGGTCTCCC
DNA 2: TGGTGGCTACGACGGGATT
B19: AUGCUGC (DNA:RNA)
RNA: B6 RNA with A26U, C29U, U30G, G31C
DNA 1: CAATCTGAATTCCGGTCTCCC
DNA 2: TGGTGGCTACGACGGGATT
B20: CAGCAUG (DNA:RNA)
RNA: B6 RNA with A25C, C29A
DNA 1: CAATCTGAATTCCGGTCTCCC
DNA 2: TGGTGGCTACGACGGGATT
B21: ACCAGCA (DNA:RNA)
RNA: B1 RNA with G25A, U26C, U28A, G30C, U31A
DNA 1: CAATCTGAATTCCGGTCTCCC
DNA 2: TGGTGGCTACGACGGGATT
B22: AGCAUAA (DNA:RNA)
RNA: B6 RNA with A26G, G27C, C28A, C29U, U30A, G31A
DNA 1: CAATCTGAATTCCGGTCTCCC
DNA 2: TGGTGGCTACGACGGGATT
B23: AAGUUAU (DNA:RNA)
RNA: B6 RNA with C28U, C29U, U30A, G31U
DNA 1: CAATCTGAATTCCGGTCTCCC
DNA 2: TGGTGGCTACGACGGGATT
B24: GUUUCAU (DNA:RNA)
RNA: B1 RNA with C27U, G29C, G30A
DNA 1: CAATCTGAATTCCGGTCTCCC
DNA 2: TGGTGGCTACGACGGGATT
B25: UAGCAGU (DNA:RNA)
RNA: B6 RNA with A25U, C29A, U30G, G31U
DNA 1: CAATCTGAATTCCGGTCTCCC
DNA 2: TGGTGGCTACGACGGGATT
B26: CGUACCU (DNA:RNA)
RNA: B6 RNA with A25C, A26G, G27U, C28A, U30C, G31U
DNA 1: CAATCTGAATTCCGGTCTCCC
DNA 2: TGGTGGCTACGACGGGATT
B27: AUGGUUG (DNA:RNA)
RNA: B6 RNA with A26U, C28G, C29U
DNA 1: CAATCTGAATTCCGGTCTCCC
DNA 2: TGGTGGCTACGACGGGATT
B28: AGCAUUG (DNA:RNA)
RNA: B6 RNA with A26G, G27C, C28A, C29U
DNA 1: CAATCTGAATTCCGGTCTCCC
DNA 2: TGGTGGCTACGACGGGATT
B29: ACCAUGG (DNA:RNA)
RNA: B6 RNA with A26C, G27C, C28A, C29U, U30G
DNA 1: CAATCTGAATTCCGGTCTCCC
DNA 2: TGGTGGCTACGACGGGATT
B30: AGAUGGU (DNA:RNA)
RNA: B1 RNA with G25A, U26G, C27A
DNA 1: CAATCTGAATTCCGGTCTCCC
DNA 2: TGGTGGCTACGACGGGATT
B31: UAGCAUG (DNA:RNA)
RNA: B6 RNA with A25U, C29A
DNA 1: CAATCTGAATTCCGGTCTCCC
DNA 2: TGGTGGCTACGACGGGATT
B32: AGCAUGU (DNA:RNA)
RNA: B1 RNA with G25A, U26G, U28A, G29U
DNA 1: CAATCTGAATTCCGGTCTCCC
DNA 2: TGGTGGCTACGACGGGATT
B33: UAGCAUC (DNA:RNA)
RNA: B6 RNA with A25U, C29A, G31C
DNA 1: CAATCTGAATTCCGGTCTCCC
DNA 2: TGGTGGCTACGACGGGATT
B34: AGCAUGG (DNA:RNA)
RNA: B6 RNA with A26G, G27C, C28A, C29U, U30G
DNA 1: CAATCTGAATTCCGGTCTCCC
DNA 2: TGGTGGCTACGACGGGATT
B35: AGCAUAU (DNA:RNA)
RNA: B1 RNA with G25A, U26G, U28A, G29U, G30A
DNA 1: CAATCTGAATTCCGGTCTCCC
DNA 2: TGGTGGCTACGACGGGATT
B36: AGCCAUG (DNA:RNA)
RNA: B6 RNA with A26G, G27C, C29A
DNA 1: CAATCTGAATTCCGGTCTCCC
DNA 2: TGGTGGCTACGACGGGATT
B37: UAGCAUA (DNA:RNA)
RNA: B6 RNA with A25U, C29A, G31A
DNA 1: CAATCTGAATTCCGGTCTCCC
DNA 2: TGGTGGCTACGACGGGATT
B38: AUGUUGG (DNA:RNA)
RNA: B6 RNA with A26U, C28U, C29U, U30G
DNA 1: CAATCTGAATTCCGGTCTCCC
DNA 2: TGGTGGCTACGACGGGATT

Numbering of substitutions follows the chain as printed; changes in the protein carry UniProt numbers. Over roughly 16,000 sequences, “ka relative to ugcaugu” has its median near 0.096; the highest 2% begin near 0.35. Shown is part of a subset that was picked to be rich in the highest values.

The assay has as its target T1, RBFOX1 RRM RbFoxmut (Fox-RRM*). The assay is described as follows: EMSA; HiTS-Eq, 1 nM pool, 10 min; buffer printed only for the single-RNA assays: 10 mM Tris pH 7.5, 150 mM NaCl, 3.4 mM EDTA, 0.001% NP-40, 30 C. The following applies: tags: His6 N-terminal (pET28a); label: 5' 32P. Summed up: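 A pool of RNA with 7 randomized nucleotides, 5′-radiolabelled and with DNA-annealed flanks, was equilibrated at 1 nM for 10 min in 50 µL with purified RbFox RRM, wild type or mutant, across increasing protein concentrations. Free RNA was separated by 8% native PAGE, excised, reverse-transcribed, barcoded by PCR and sequenced. Relative association constants were obtained from read-count changes of each RNA species versus the control reaction and normalised to the cognate motif.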
On the technique in general: In EMSA bound probe runs differently from free probe, usually more slowly.
For B1, the binding signal was 0.192 KA relative to UGCAUGU.
In the case of B2, the binding signal is 0.085 KA relative to UGCAUGU.
Under B3 stands 0.116 KA relative to UGCAUGU; under B4, 0.1 KA relative to UGCAUGU.
For the molecule B5, the binding signal was 0.0598 KA relative to UGCAUGU.
B6: the binding signal was 0.0848 KA relative to UGCAUGU.
The value for B7 was 0.0916 KA relative to UGCAUGU.
Under B8 stands 0.0812 KA relative to UGCAUGU; under B9, 0.208 KA relative to UGCAUGU.
As to B10, the binding signal is 0.321 KA relative to UGCAUGU.
In the case of B11, the binding signal is 0.307 KA relative to UGCAUGU.
The value for B12 was 0.0949 KA relative to UGCAUGU; that for B13 was 0.0804 KA relative to UGCAUGU; that for B14 was 0.524 KA relative to UGCAUGU.
The value for B15 was 0.361 KA relative to UGCAUGU; that for B16 was 0.137 KA relative to UGCAUGU.
Under B17 stands 0.495 KA relative to UGCAUGU.
On to B18, for which the binding signal was 0.0776 KA relative to UGCAUGU.
Under B19 stands 0.126 KA relative to UGCAUGU; under B20, 0.965 KA relative to UGCAUGU.
The value for B21 was 0.121 KA relative to UGCAUGU; that for B22 was 0.0973 KA relative to UGCAUGU; that for B23 was 0.118 KA relative to UGCAUGU.
Regarding B24, the binding signal is 0.132 KA relative to UGCAUGU.
The value for B25 was 0.0735 KA relative to UGCAUGU.
Regarding B26, the binding signal is 0.099 KA relative to UGCAUGU.
Under B27 stands 0.48 KA relative to UGCAUGU.
On to B28, for which the binding signal was 0.2 KA relative to UGCAUGU.
Consider B29, for which the binding signal was 0.0839 KA relative to UGCAUGU.
Under B30 stands 0.117 KA relative to UGCAUGU.
For the molecule B31, the binding signal was 0.819 KA relative to UGCAUGU.
The value for B32 was 0.713 KA relative to UGCAUGU; that for B33 was 0.266 KA relative to UGCAUGU; that for B34 was 0.538 KA relative to UGCAUGU.
Take B35: the binding signal was 0.133 KA relative to UGCAUGU.
Consider B36, for which the binding signal was 0.163 KA relative to UGCAUGU.
Under B37 stands 0.0997 KA relative to UGCAUGU; under B38, 0.123 KA relative to UGCAUGU.
